This is part of a sample that, as a whole, favours compounds with a hit. Of some 83,000 tested, about 20% had one in any assay.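 Results are percent growth after 48 hours of single-concentration exposure. 100 means growth as in untreated cells, lower positive values show inhibition; negative values down to -100 show cell death.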 Calls of active or inactive are those of the source. How the source made its calls: active means growth percent below 10; inactive means the rest.

For the assay, the system named is HL-60(TB) leukemia. The experiment in a line: NCI-60 one-dose screen, 48 h (100 = growth as untreated, 0 = no growth, -100 = all killed). The note with it: 10 µM unless noted.
Take `CCCCC1COc2cccc3c(SCC(=O)N(C)c4cccc(Cl)c4)cc[n+]1c23` (stereo not given): the growth was 102% (inactive).

Take `O=C(/C=C/c1ccco1)c1cccc(Nc2nc(Nc3ccccc3)nc(Nc3ccccc3)n2)c1`: the growth was 91.1% (inactive).

Turning to `CSc1nc(S(C)(=O)=O)nc2[nH]c(=O)[nH]c12`, the growth is 108% (inactive).

Regarding `CCCCCN1C(=O)/C(=c2\sc3n(c2=O)C2C(NN=3)N(CC)C(=O)N2CC)c2ccccc21` (stereo not given), the growth was -56.6% (active).

As to `COc1ccc(-c2csc(NC(=O)c3cc(OC)c(OC)c(OC)c3)n2)cc1`, the growth is 102% (inactive).

For the compound `O=C(COc1ccc(/C=C2\COc3ccccc3C2=O)cc1)Nc1nccs1`, the growth was -11.4% (active).

In the case of `O=c1oc2ccc(I)cc2c(=O)n1-c1ccc(Br)cc1F`, the growth was -27.8% (active).

Consider `CC(=O)c1ccc2c(c1)CCc1ccccc1-2`, for which the growth is 126% (inactive).

Regarding `COc1cc(/C=C/c2cc(/C=C/c3ccc(O)c(OC)c3)n(C(=O)Nc3ccc(C)cc3)n2)ccc1O`, the growth was -28.2% (active).

`Nc1cc2c(cc1Cl)-c1ccc([N+](=O)[O-])cc1/C2=N\O`: the growth was 89.5% (inactive).

For the compound `CC(C)(C)c1[nH]nc2c1C(c1cc3ccccc3[nH]c1=O)Nc1cc(C(=O)Nc3ccc(Cl)cc3)ccc1N2` (stereo not given), the growth was 55.9% (inactive).

Consider `Oc1ccccc1N=Cc1ccccc1`, for which the growth is 84.2% (inactive).

For the compound `COc1ccc2c(c1)nc(N)c1c3ccccc3cn21`, the growth was 67.1% (inactive).

`Cc1cn(-c2cc(NC(=O)c3cncc(C#Cc4c(N)ncc5ccc(F)cc45)c3)cc(C(F)(F)F)c2)cn1`: the growth was 9.54% (active).

For the compound `O=C1NC(=Nc2ccc(Cl)cc2)S/C1=C\c1cn(-c2ccccc2)nc1-c1ccccc1`, the growth was 92% (inactive).

With `COCCCOc1cc(C[C@@H](C[C@H](N)[C@@H](O)C[C@H](C(=O)NCC(C)(C)C(N)=O)C(C)C)C(C)C)ccc1OC`, the growth is 111% (inactive).

Turning to `COc1ccc(C(=O)c2cc(OC)c(OC)c(OC)c2)cc1/C=C/C(=O)c1ccc(F)cc1`, the growth is 93.2% (inactive).

Take `O=c1c2ccccc2n2cnc3ccc(Cl)c1c32`: the growth was 82.6% (inactive).

Turning to `Nc1c(C(=O)Nc2ccccc2)sc2nc3c(cc12)CN(CCc1ccccc1)CC3`, the growth is 102% (inactive).

Turning to `C=C(CNCCO)[C@@H]1CC[C@]2(CO)CC[C@]3(C)[C@H](CC[C@@H]4[C@@]5(C)CCC(NCCc6ccc(O)cc6)C(C)(C)[C@@H]5CC[C@]43C)[C@@H]12` (stereo not given in full), the growth is -52.2% (active).

Take `C=CC(=O)Nc1cccc(Oc2nccc(Nc3nnc(C4CC4)s3)n2)c1`: the growth is 78% (inactive).

As for `Cc1[nH]cnc1/C=C1\SC(N2CCCCC2)=NC1=O`, the growth is 96.4% (inactive).

Consider `CCOc1ccccc1C(=O)N1CCN(c2cc(Cl)cc(Cl)c2)CC1`, for which the growth was -59% (active).

As to `Cc1cc(=NO)cc(C)n1O`, the growth is 81.6% (inactive).

With `CC(c1ccccc1)N1C(=O)C(C2SC(=S)N(C(C)c3ccccc3)C2=O)SC1=S` (stereo not given), the growth is 78.2% (inactive).

For `CCOC(=O)c1csc(NC(=O)COc2cccc(/C=C3\Oc4cc(OC)ccc4C3=O)c2)n1`, the growth is 61.3% (inactive).

For the compound `CCc1ccc(-c2ccc(COc3ccc(CC4SC(=O)NC4=O)cc3)cc2)cc1` (stereo not given), the growth was 88.1% (inactive).

Regarding `O=C(O)CSc1ccc(NCc2oc(CO)cc(=O)c2O)cc1`, the growth was 69.3% (inactive).

As for `Cc1ccc2nc(-c3ccc(-n4on4-c4ccc(/C=C/c5ccc(-n6on6-c6ccc(-c7nc8ccc(C)cc8s7)cc6)cc5S(=O)(=O)O)c(S(=O)(=O)O)c4)cc3)sc2c1`, the growth is 101% (inactive).

As for `Cc1cc(Nc2nc(SCc3ccc(C(=O)Nc4ccc(F)cc4N)cc3)nn3cccc23)n[nH]1`, the growth was -26.4% (active).

For the compound `COc1cccc(/C=N/C(=S)NC2(C)C3CCC(C3)C2(C)C)c1O` (stereo not given), the growth was 75.5% (inactive).

For the compound `Cc1ccc2nc(-c3ccc(N(C)C)c(Br)c3)cn2c1`, the growth was 36.8% (inactive).

With `COc1ccc2c(c1)c(-c1cc(-c3cn(C)c4ccc(OC)cc34)on1)cn2C`, the growth is 101% (inactive).

With `CCN(CC)CCCN1C(=O)c2c(c(C)c3c(oc4ccc(O)cc43)c2C)C1=O`, the growth was -5.12% (active).

Turning to `N#CC1=C(N)Oc2c(sc3c(F)cccc23)C1c1ccc(Cl)cc1` (stereo not given), the growth is -6.14% (active).

`Cc1ccc2c(c1)C(C)Cc1c(ncnc1-n1cnc3ccccc31)N2C` (stereo not given): the growth is -19.1% (active).

Take `Cc1cnc(SCc2ccc(Cl)cc2Cl)nc1Nc1ccc(Cl)c(Cl)c1`: the growth is 81% (inactive).

Take `CC(=O)ON1CCCC(P(=O)(OCCSC(=O)C(C)(C)C)OCCSC(=O)C(C)(C)C)C1=O` (stereo not given): the growth is 14% (inactive).

As to `CN1CC=C(c2cc(NC(=O)Nc3ccc(Oc4ccnc(NC(=O)C5CC5)c4)c(F)c3)cc(C(F)(F)F)c2)CC1`, the growth is -18.3% (active).

On to `COc1ccc(-c2ccc(=O)oc2C#Cc2cc(OC)c(OC)c(OC)c2)cc1O`, for which the growth was -45.7% (active).

Values taken from PubChem BioAssay (NCI).
